Pf Dd2 inh: inhibitors of Plasmodium falciparum Dd2 growth; P. falciparum Dd2 growth, SYBR Green, 72 h; Potency, µM (doses to about 28.9 µM), actives largely listed as inhibitors; 120,000 compounds, 4.3% hits; AID 1347417; active = well fitted inhibition curve with a large enough effect; note: nearly all actives have a fitted effect of over 65% in size
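Infected erythrocytes (Dd2, 0.3% parasitemia, 2.5% hematocrit final) are added to compound in RPMI-1640/Albumax II medium, grown 72 h at 37C in low oxygen, then lysed with saponin/Triton-X containing SYBR Green and read by fluorescence.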
Of the large screens only hits and unclear results are named; the others gave an inactive call; ! = not active in a repeat. Only a selection was taken, and hits are over-represented in it overall.

CC1(C(=O)O)CCN(S(=O)(=O)c2ccccc2)CC1	none
CN(C)c1ccc(CNC(=O)C2CCN(S(=O)(=O)c3ccc4c(c3)oc(=O)n4C)CC2)cc1	none
COc1ccc(-c2nc(C3CC3)nc3c2CCN(Cc2ccnn2C)CC3)cc1	none
O=C(c1cccc2nccnc12)N1CCc2c(ncnc2N2CCOCC2)C1	none
O=C(CCc1ccccc1)N1CCc2c([nH]c3ccccc23)C1c1ccc(F)cc1 (stereo not drawn)	Pf Dd2 inh 11µM
CCOCC(=O)NC1CCN(c2cnn(C)c(=O)c2)CC1	none
Cn1cc(-c2ccccc2F)c2nc(COc3ccccc3)cn2c1=O	none
CC(C)Nc1ccnc(N2CCN(Cc3ccccc3F)C(CCO)C2)n1 (stereo not drawn)	none
CC1=C[C@@H](CNCc2ccco2)[C@H](C(C)C)C[C@H]1Cc1nnc(C(C)(C)C)o1	Pf Dd2 inh 12.6µM
Cc1ccccc1S(=O)(=O)N1CCC(c2noc(-c3ccccn3)n2)C1 (stereo not drawn)	none
Cc1ccsc1C(=O)N1CCC2(CC1)CC(N(Cc1ccc(F)cc1)C1CC1)CCO2 (stereo not drawn)	Pf Dd2 inh 10µM
CC(C)n1nc(OC(C)(C)C(=O)NCCc2ccccn2)c2cc(CN3CCOCC3)ccc21	none
CCNC(=O)N1CCCC(O)(CNS(=O)(=O)c2cnn(CC)c2C)CC1 (stereo not drawn)	none
CC(=O)NC1(C)CCN(Cc2ccc(-c3ccc(N4CCOCC4)cc3)cc2)C1 (stereo not drawn)	none
O=C(c1ccoc1)N1CCC(Oc2ccccc2-c2nc(C3CCOCC3)no2)C1 (stereo not drawn)	none
Cn1ncc(N2CCCC(CC(=O)Nc3ccccc3F)C2)cc1=O (stereo not drawn)	none
Cc1ccc([S+](=O)([O-])N2CCC(c3nn(C)c(=O)[nH]3)CC2)cc1	none
COc1ccc(-c2cccc(COc3cnc4c(ccn4CC(=O)O)c3)c2)c(C)c1	none
CN(C)C[C@@H]1CN(c2ncccn2)C[C@H]1NC(=O)CCn1cccn1	none
Cc1cc(-n2nnnc2N2CCN(C(=O)Nc3ccc(C)c(F)c3)CC2)ccc1F	Pf Dd2 inh 5.01µM
CC(C)CCN1CCC(O)(c2csc(CN3CC[C@@H](O)C3)n2)CC1	none
COC(=O)CNC(=O)C1c2ccccc2C(=O)N(CC(C)C)C12CCCCC2 (stereo not drawn)	none
COCCCNc1nc2c(S(=O)(=O)c3ccc(C)cc3)nnn2c2ccccc12	none
CN(C)C(=O)c1ccc(-c2ncc3c(n2)OCCN(Cc2ccccc2)C3=O)cc1	Pf Dd2 inh 2.24µM
CCC1Oc2ccc(NC(=O)c3c(F)cccc3F)cc2CN(Cc2ccc3c(c2)OCO3)C1=O (stereo not drawn)	none
CNC(=O)c1ccc2c(c1)C1(CCN(CC3CC3)C1)CN2Cc1ccccc1 (stereo not drawn)	none
O=C(NC[C@H]1O[C@@H](CC(=O)N2CCN(c3ccccc3)CC2)C(O)[C@@H]1O)c1cccc(F)c1 (stereo partly drawn)	none
Cc1nc2c(c(-c3ccc(O)cc3)n1)CN(Cc1ccccc1)CC2	none
CC(C)=CC(=O)N1CC[C@H](NC(=O)NC(C)C)[C@H]1C(=O)N[C@H](Cc1c[nH]c2ccccc12)C(N)=O	none
Cc1ccc(C)c(C(=O)CSc2nc3cc(C(=O)NC4CCCC4)ccc3c(=O)n2CC2CCCO2)c1 (stereo not drawn)	Pf Dd2 inh 10µM
CCOC(=O)N1CCc2c(sc(NCc3ccc(N(C)C)cc3)c2C(=O)Nc2ccc(OC)cc2)C1	Pf Dd2 inh 11µM
c1cc(CN2CC(Oc3ccc4c(c3)OCO4)C2)cs1	none
CCCNC(=O)NC[C@@H]1C=C(C)[C@H](Cc2nc3ncccc3[nH]2)C[C@H]1C(C)C	none
Cc1ccc(NC(=O)C(C)Sc2nc(=O)cc(N)n2-c2ccccc2)cc1 (stereo not drawn)	none
CCCCN(CC)C(=O)C1CCC(CNS(=O)(=O)c2cccc3nsnc23)CC1 (stereo not drawn)	Pf Dd2 inh 2.82µM
Cc1ccc(OC2(C(=O)O)CCN(Cc3ccc(CO)o3)CC2)cc1	none
COc1ccc([C@H]2C[C@@H](O)[C@@H](O)[C@@H]2NCc2cccc(C#N)c2)cc1	none
CC1=C[C@@H](CNS(=O)(=O)c2ccccc2)[C@H](C(C)C)C[C@H]1Cc1nnc(-c2ccncc2)o1	none
O=C(NC[C@H]1O[C@@H](CO)[C@@H](O)[C@H]1N1CCN(c2cccc(C(F)(F)F)c2)CC1)Nc1ccc(F)cc1F	none
O=C(C1CC1)N1CCC2(C1)C(=O)N(CCc1ccccc1)c1ccccc12 (stereo not drawn)	Pf Dd2 inh 6.3µM!
COc1ccccc1-c1[nH]nc2ncc(C(=O)N(C)c3ccccc3)nc12	none
O=C(c1ccc2ccccc2n1)N1CCC(n2c(=O)[nH]c3ccccc32)CC1	none
O=C([C@@H]1C[C@H](F)CN1S(=O)(=O)Cc1ccccc1)N1CCc2ccccc2C1	none
COC(=O)[C@@H](Cc1cccnc1)NC(=O)[C@@H]1CN(C(=O)c2cccc(F)c2)CCN1C(=O)c1cccs1	none
Cc1cnc(C2CC2)n1CCN	none
COCCNC(=O)[C@@H]1C[C@H](Oc2ccccc2)CN1C(=O)c1sc(C)nc1C	none
COc1ccccc1CN1CCc2c(n(CCOc3ccccc3)n(-c3ccccc3)c2=O)C1	none
O=C(NCC1CCCO1)N1CCc2c(nc3cc(-c4ccccc4Cl)[nH]n3c2=O)C1 (stereo not drawn)	none
COc1ccc(-c2cn(C)c(=O)n3cc(COc4ccccc4)nc23)c(C)c1	none
Cc1nc(-c2ccc(OC3CCN(C(=O)NC4CCCCC4)C3)cc2)no1 (stereo not drawn)	none
O=C(CCC1CCN(c2cc(NC3CC3)ncn2)CC1)N1CCN(c2ccccc2F)CC1	none
CC1(C(=O)NCc2ccccc2)CCCCC(=O)N1 (stereo not drawn)	none
Cn1ncc2c(C(=O)NCc3cccnc3)cc(-c3ccc(Cl)nc3)nc21	none
Nc1cc(=O)nc(SCC(=O)Nc2ccc(F)cc2)n1CCc1ccccc1	none
COc1cccc(Cn2c(=O)n(CC3CCC(C(=O)NC(C)C)CC3)c(=O)c3sccc32)c1 (stereo not drawn)	none
CN(C)[C@@H]1CN(C(=O)CN2CCCCCC2)CC[C@@H]1CO	none
COc1ccc(N2CCN(C(=O)c3cn(CC(C)C)c(=O)c4c3c3ccccc3n4C)CC2)cc1	Pf Dd2 inh 10µM
COCCN1CCCCCC(O)c2cc(C(=O)NCCN3CCOCC3)ccc21 (stereo not drawn)	none
Cc1cc(=O)n(Cc2ccccc2)c2c1c(C)nn2-c1ccccc1	none
CCn1cc(C(=O)NCCCN2CCCC(C)C2)c(=O)c2cc(S(=O)(=O)N(C)C3CCCCC3)ccc21 (stereo not drawn)	Pf Dd2 inh 1µM
CC(=O)Nc1ccc(OCC(=O)N(C)Cc2ccccc2)nc1	none
Cn1cc(C(=O)N2CC[C@@](C)(O)[C@@H](O)C2)c2ccccc21	none
O=C(CC1CCOCC1)N1CCN(Cc2cccc(F)c2)CC1	none
CC(=O)N1CCCC2(C1)C(=NC1CCCCC1)NC(=O)N2c1cccnc1 (stereo not drawn)	none
Cc1nc2cccnc2n1CC1CCCN(S(=O)(=O)Cc2ccccc2)C1 (stereo not drawn)	none
Cc1nc2c(c(-c3ccc(O)cc3)n1)CN(Cc1ccsc1)CC2	none
CCC1(N2CCN(S(=O)(=O)c3cccc4cccnc34)CC2)CCN(C(=O)NC)C1 (stereo not drawn)	none
Cc1[nH]cnc1C(=O)N1CCC2(CC1)CC(C(=O)O)N(C(=O)C1CC1)C2 (stereo not drawn)	none
CC1=C(C(=O)Nc2ccccc2)C(c2cc(C)ccc2C)N2C(CC(=O)N3CCCC3)=CSC2=N1 (stereo not drawn)	none
COc1cc2c(cc1OC)C(COc1cc(C)cc(C)c1)N(C(=O)COc1ccccc1)CC2 (stereo not drawn)	Pf Dd2 inh 5µM
COc1cccc(C(=O)N2CCC3(CC2)CC(OC)CCO3)c1 (stereo not drawn)	none
O=C(Cn1cc(S(=O)(=O)c2ccccc2)c(=O)c2cc(Cl)ccc21)Nc1ccc2c(c1)OCO2	Pf Dd2 inh 8.91µM
